# Source: PubChem BioAssay (EPA / NIEHS)
# Results filed as inconclusive are left out. Active and inactive are the calls of the source. Rule for the calls: active = hit-call score of the fitted dose curve at least 0.9, where 1 is the maximum; inconclusive = response in the unintended direction; inactive = score below 0.9.
# Read-out: glucuronosyltransferase (UGT1A1), UGT1A1 (gene 54658)
# Experiment: CLD_UGT1A1_24hr: CellzDirect (CLD) Gene Expression Assay for glucuronosyltransferase (UGT1A1) at 24 hours (AID 2283696)
# Procedure: CLD_24hr is a cell-based, multiplexed-readout assay that uses hepatocyte, a human liver primary cell, with measurements taken at 24 hours after chemical dosing in a 96-well plate.CLD_UGT1A1_24hr is one of 16 assay component(s) measured or calculated from the CLD_24hr assay. It is designed to make measurements of mRNA induction, a form of inducible reporter, as detected with chemiluminescence signals by Quantitative Nuclease Protection Assay (qNPA) technology.Data from the assay component CLD_UGT1A1_24hr was analyzed at the endpoint, CLD_UGT1A1_24hr, in the positive analysis fitting direction relative to DMSO as the negative control and baseline of activity. Using a type of inducible reporter, gain-of-signal activity can be used to understand changes in the reporter gene as they relate to the gene UGT1A1. Furthermore, this assay endpoint can be referred to as a primary readout. To generalize the intended target to other relatable targets, this assay endpoint is annotated to the transferase intended target family, where subfamily is glucuronosyltransferase.
# Human hepatocyte cultures were treated daily for two consecutive days with fresh dosing solutions containing appropriate concentrations of the 320 ToxCast chemicals (chemical identities were blinded to CellzDirect and other ToxCast collaborators), vehicle control (0.2% DMSO), and positive control inducers as summarized in Table 1. Due to the large number of treatment groups and chemicals examined, the ToxCast chemicals were divided into two groups (spanning two independent cultures of hepatocytes from separate donor preparations (Hu778: ToxCast plates 1 and 2; Hu776: ToxCast plates 3 and 4). Each preparation of human hepatocyte cultures was treated with respective vehicle control, medium only control, set of six positive controls/reference chemicals for the five hepatic receptor pathways, and a subset of eight of the ToxCast chemicals (indoxacarb, pyrithiobac-sodium, norflurazon, cyhalofop-butyl, methomyl, thiram, acetochlor, and propiconazole). These replicate data, coupled with internal replicates designed within the blinded ToxCast chemical library, provided additional data to evaluate interindividual differences between hepatocyte preparations and their potential impact on chemical profiles.Cell morphology and integrity were evaluated using phase-contrast microscopy as an indicator of hepatocyte cell health (Tyson & Green, 1987). Cultures for each treatment group (i.e., media, vehicle [0.2% DMSO], positive control inducers [multiple concentrations], and the ToxCast chemicals [multiple concentrations]) were observed and cell morphology was assessed relative to vehicle control cultures at each harvest time point (0, 6, 24, or 48 h). […] Images were evaluated at the conclusion of the study to assess changes in cell integrity and account for the effects of chemical exposure on uncharacteristic changes in concentration-dependent gene expression profiles. The results from these determinations of apparent cytotoxicity were annotated (yes/no) alongside the corresponding qNPA data for reference.At the conclusion of each treatment period, hepatocyte cultures (96-well) were washed with 1 volume of HBSS, lysed by addition of 25 ul ArrayPlate lysis buffer (HTG, Tucson, AZ), and 70 ul/well of Denaturation Oil, denatured by incubation at 95C for 10 min, and frozen at approximately -70C until analysis by nuclease protection assay (qNPA) (Roberts et al., 2007). For qNPA analysis, cell lysates were thawed at 50C for approximately 30 min, qNPA probes were added, and samples were incubated at 95C for 10 min to begin the detection process by denaturing the target RNA, dissociating the duplexes and secondary structure hybridization. At the conclusion of the hybridization period, S1 nuclease reagent was added to each sample to digest all nonprotected nucleotides at 50C for 60-90 min. […]
Structure (SMILES),outcome,AC50
COCC(C)N(C(=O)CCl)c1c(C)csc1C (stereo not given),inactive,–
Nc1cnn(-c2ccccc2)c(=O)c1Cl,inactive,–
OC(c1ccc(Cl)cc1)(c1ccc(Cl)cc1)C(Cl)(Cl)Cl,inactive,–
CCCN(CC)CC1COC2(CCC(C(C)(C)C)CC2)O1 (stereo not given),inactive,–
CC(C)C1(C)N=C(c2ncccc2C(=O)O)NC1=O (stereo not given),inactive,–
CC(C)Nc1nc(Cl)nc(NC(C)C)n1,–,4.11 µM (active)
COC(=O)c1c(C(F)F)nc(C(F)(F)F)c(C2=NCCS2)c1CC(C)C,inactive,–
CCCCC(C#N)(Cn1cncn1)c1ccc(Cl)cc1 (stereo not given),inactive,–
CC1(C)CON(Cc2ccccc2Cl)C1=O,inactive,–
CCCCOCN(C(=O)CCl)c1c(CC)cccc1CC,inactive,–
N#CN=C1SCCN1Cc1ccc(Cl)nc1,inactive,–
Nc1c(Cl)c(Cl)nc(C(=O)O)c1Cl,inactive,–
Clc1cccc(C(Cl)(Cl)Cl)n1,inactive,–
CN=C=S,inactive,–
CCOP(=S)(OCC)Oc1nc(Cl)n(C(C)C)n1,–,0.652 µM (active)
COc1ccc(-c2ccccc2)cc1NNC(=O)OC(C)C,inactive,–
COc1cc(Cl)c(OC)cc1Cl,inactive,–
CCOc1cc(C(C)(C)C)ccc1C1COC(c2c(F)cccc2F)=N1 (stereo not given),inactive,–
CCN(CC)c1nc(C)cc(OP(=S)(OC)OC)n1,inactive,–
CCCCC(O)(Cn1cncn1)c1ccc(Cl)cc1Cl (stereo not given),inactive,–

Structure (SMILES),outcome,AC50
COC(=O)NS(=O)(=O)c1ccc(N)cc1,inactive,–
O=C(O)c1c(Cl)ccc2cc(Cl)cnc12,inactive,–
CCSC(=O)N1CCCCCC1,inactive,–
O=c1n(Cl)c(=O)n(Cl)c(=O)n1Cl,inactive,–
CNC(=O)N(C)c1nnc(C(C)(C)C)s1,inactive,–
CCNP(=S)(OC)O/C(C)=C/C(=O)OC(C)C (stereo not given),–,1.7 µM (active)
Cc1c(COC(=O)[C@@H]2[C@H](/C=C(\Cl)C(F)(F)F)C2(C)C)cccc1-c1ccccc1,–,20 µM (active)
CC(C)(C)C(=O)C(Oc1ccc(Cl)cc1)n1cncn1 (stereo not given),inactive,–
O=P(O)(O)CCCl,inactive,–
CSC(=O)c1c(C(F)F)nc(C(F)(F)F)c(C(=O)SC)c1CC(C)C,inactive,–
COCc1cnc(C2=NC(C)(C(C)C)C(=O)N2)c(C(=O)O)c1 (stereo not given),inactive,–
COP(=S)(OC)Oc1ccc([N+](=O)[O-])c(C)c1,inactive,–
O=C(Nc1ccccc1-c1ccc(Cl)cc1)c1cccnc1Cl,inactive,–
CC(C)N1C(=O)N(c2ccccc2)CSC1=NC(C)(C)C,inactive,–
CCOc1nc(C(Cl)(Cl)Cl)ns1,inactive,–
CC1(C)C(C(=O)OC(C#N)c2cccc(Oc3ccccc3)c2)C1(C)C (stereo not given),–,5.68 µM (active)
COP(=S)(OC)SCn1nnc2ccccc2c1=O,–,9.43 µM (active)
CNC(=O)Oc1cccc2ccccc12,inactive,–
Cc1nc(N(C)C)nc(OC(=O)N(C)C)c1C,inactive,–
CC(C)=CC1C(C(=O)OCc2coc(Cc3ccccc3)c2)C1(C)C (stereo not given),inactive,–
